# Laboratory results: PubChem BioAssay (EPA / NIEHS)
# Results filed as inconclusive are left out. Activity calls are given as the source filed them. Rule for the calls, unless noted: active = hit-call score of the fitted dose curve at least 0.9, where 1 is the maximum; inconclusive = response in the unintended direction; inactive = score below 0.9.
# Experiments:
# PGR (gene 5241) [1] = target: PGR (gene 5241) (UniProt P06401); experiment: TOX21_PR_BLA_Followup_Agonist_ratio: Tox21 HEK293 Progesterone Receptor (PR) Agonism Beta-lactamase Follow-Up Assay, Ratio (AID 2283933)
# In short: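 Beta-lactamase reporter readout: ratio of cleaved (ch2) to uncleaved (ch1) substrate after 2 h room-temperature loading, following 16 h compound exposure at 37C. Cells were PR-UAS-bla HEK293T in 2% charcoal-stripped FBS medium. Viability was multiplexed by CellTiter-Glo.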
# PGR (gene 5241) [2] = target: PGR (gene 5241) (UniProt P06401); experiment: TOX21_PR_BLA_Followup_Antagonist_ratio: Tox21 HEK293 Progesterone Receptor (PR) Antagonism Beta-lactamase Follow-Up Assay, Ratio (AID 2283934);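 note: PR-UAS-bla HEK293T cells stimulated with 1 nM R5020 agonist for 16 hr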
# In short: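 Readout is the blue/green (ch2/ch1) substrate cleavage ratio after 2 hours at room temperature, following 16 hr co-treatment of PR-bla HEK293T cells with compound and 1nM promegestone. Multiplexed CellTiter-Glo viability flags cytotoxicity; DMSO baseline.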
# [3] = TOX21_PR_BLA_Followup_Agonist_viability: Viability Assessment in the Tox21 HEK293 Progesterone Receptor (PR) Agonism Beta-lactamase Follow-Up Assay (AID 2283935);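 note: signal loss means lower viability so actives are cytotoxic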
# In short: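 Run multiplexed with the beta-lactamase FRET read, this endpoint measures ATP by CellTiter-Glo luminescence (30 min, room temperature). PR-UAS-bla HEK293T cells received compound 6 hr after plating and were then incubated 16 hr at 37C in 2% stripped serum.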
# [4] = TOX21_PR_BLA_Followup_Antagonist_viability: Viability Assessment in the Tox21 HEK293 Progesterone Receptor (PR) Antagonism Beta-lactamase Follow-Up Assay (AID 2283936);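 note: cells exposed to compound with R5020 agonist for 16 h; hits lower the luminescence signal meaning cytotoxicity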
# In short: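 PR-UAS-bla HEK293T cells in medium with 2% charcoal-stripped FBS were treated with compounds plus R5020 for 16 hr at 37C. After the beta-lactamase read, CellTiter-Glo was added to the same wells and luminescence read after 30 min at room temperature.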
# PGR (gene 5241) [5] = target: PGR (gene 5241) (UniProt P06401); experiment: TOX21_PR_LUC_Followup_Agonist: Tox21 HEK293 Progesterone Receptor (PR) Agonism Luciferase Follow-Up Assay (AID 2283937; active = hit-call score of the fitted dose curve at least 0.9, where 1 is the maximum; inactive = score below 0.9)
# In short: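 Agonism scored as luciferase induction over DMSO, read by ONE-Glo after 30 min at RT. Compounds were incubated 16 h at 37C on HEK293-PR-A-luc cells (3,000/well, pre-plated 5 h) previously grown 5 days in charcoal-stripped serum.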
# PGR (gene 5241) [6] = target: PGR (gene 5241) (UniProt P06401); experiment: TOX21_PR_LUC_Followup_Antagonist: Tox21 HEK293 Progesterone Receptor (PR) Antagonism Luciferase Follow-Up Assay (AID 2283938);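 note: curve fitted upward as signal gain over DMSO baseline despite antagonist label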
# In short: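 A follow-up to the PR bla screen using HEK293-PR-A-luc cells, multiplexed with cell viability to flag cytotoxicity. Reporter luminescence after 16 h compound exposure was analysed relative to DMSO.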
# [7] = TOX21_PR_LUC_Followup_Agonist_viability: Viability Assessment in the Tox21 HEK293 Progesterone Receptor (PR) Agonism Luciferase Follow-Up Assay (AID 2283941);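 note: loss of signal means cytotoxicity so actives lower viability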
# In short: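 Cytotoxicity counter-readout in the PR-A luciferase reporter line HEK293, with 16 h compound exposure at 37C after cells were cultured in charcoal-stripped serum. Cellular ATP quantified by CellTiter-Glo luminescence.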
# THRA (gene 7067) = THRA (gene 7067) (UniProt P10827); experiment: TOX21_TRA_COA_Agonist_Followup_ratio: Tox21 Thyroid Hormone Receptor alpha Agonism through Coactivator Recruitment Follow-Up Assay, Ratio (AID 2283948; active = hit-call score of the fitted dose curve at least 0.9, where 1 is the maximum; inactive = score below 0.9)
# In short: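 First, compound was incubated with 2.5 nM GST-TRα LBD in 0.10% BSA. Next, 200 nM fluorescein-SRC-2 and 2 nM Tb-anti-GST antibody were added. Finally, the 520:495 nm ratio was normalized to DMSO and T3 controls.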
# THRB (gene 7068) [8] = target: THRB (gene 7068) (UniProt P10828); experiment: TOX21_TRB_BLA_Agonist_Followup_ratio: Tox21 Thyroid Hormone Receptor beta Agonism Beta-lactamase (BLA) Follow-Up Assay, Ratio (AID 2283954)
# In short: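 Agonist mode: compounds (11-point, triplicate) incubated 18 h with HEK293T cells carrying GAL4-DBD/human TRβ-LBD and UAS-β-lactamase. Blue/green (460/530 nm) FRET ratio read after 2 h CCF4-AM loading; CellTiter-Glo viability run in the same plates.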
# THRB (gene 7068) [9] = target: THRB (gene 7068) (UniProt P10828); experiment: TOX21_TRB_COA_Agonist_Followup_ratio: Tox21 Thyroid Hormone Receptor beta Agonism through Coactivator Recruitment Follow-Up Assay, Ratio (AID 2283963; active = hit-call score of the fitted dose curve at least 0.9, where 1 is the maximum; inactive = score below 0.9)
# In short: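 Cell-free TR-FRET coactivator recruitment: GST-tagged TRβ LBD (5.0 nM) with 0.10% BSA incubated with compound, then fluorescein-SRC-2 peptide (200 nM) and Tb-anti-GST antibody (2 nM) added. 520:495 nm ratio normalized to DMSO (0%) and T3 (100%).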
# [10] = target: Retinoic acid receptor RXR-alpha (Homo sapiens) (UniProt P19793); experiment: TOX21_TR_RXR_BLA_Agonist_Followup_ratio: Tox21 Thyroid Hormone Receptor beta Retinoid X Receptor alpha (RXRa) Agonism Beta-lactamase (BLA) Follow-Up Assay, Ratio (AID 2283968)
# In short: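 Agonist mode: compounds given to RXRa-bla HEK293T cells at 11 concentrations, triplicate, 16 h at 37C/5% CO2. Readout is the 460:530 nm blue/green ratio after 2 h substrate loading at room temperature; DMSO baseline, 9-cis retinoic acid control.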
# [11] = TOX21_PR_LUC_Followup_Antagonist_viability: Viability Assessment in the Tox21 HEK293 Progesterone Receptor (PR) Antagonism Luciferase Follow-Up Assay (AID 2283940)
# In short: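 Viability counter-readout: cellular ATP measured by luciferase luminescence after 16 h compound exposure at 37C of HEK293-PR-A-luc cells, which had been cultured in charcoal-stripped serum and seeded 5 h beforehand.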
# [12] = target: T1, Thyroid hormone receptor alpha (Rattus norvegicus) + Thyroid hormone receptor beta (Rattus norvegicus) (UniProt P18113+P63059); experiment: TOX21_TR_LUC_GH3_Antagonist_Followup: Tox21 GH3 Thyroid Hormone Receptor Antagonism Luciferase Follow-Up Assay (AID 2283942)
# In short: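 Loss of T3-driven (1.0 nM final) reporter activity in GH3 cells was read by ONE-Glo luminescence after 24 h incubation at 37C; 15-point compound series spanned 92 uM to 5nM final, 1,500 cells/well.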
# [13] = TOX21_TRB_BLA_Antagonist_Followup_viability: Viability Assessment in the Tox21 Thyroid Hormone Receptor beta Antagonism Beta-lactamase (BLA) Follow-Up Assay (AID 2283961)
# In short: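 Cytotoxicity is measured in parallel with the antagonist-mode TRβ beta-lactamase screen, using ATP-coupled luciferase luminescence. Engineered HEK293T cells are treated for 18 h with 11-point compound series in triplicate.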
# [14] = target: Retinoic acid receptor RXR-alpha (Homo sapiens) (UniProt P19793); experiment: TOX21_TR_RXR_BLA_Antagonist_Followup_ratio: Tox21 Thyroid Hormone Receptor beta Retinoid X Receptor alpha (RXRa) Antagonism Beta-lactamase (BLA) Follow-Up Assay, Ratio (AID 2283972)
# In short: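 Antagonist mode used GAL4 UAS-driven beta-lactamase in HEK293T cells expressing RXRa, treated for 16 h with compound concentration series. Activity was taken from the blue/green (460:530 nm) ratio of cleaved to uncleaved substrate.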
# [15] = target: T1, Thyroid hormone receptor alpha (Rattus norvegicus) + Thyroid hormone receptor beta (Rattus norvegicus); experiment: TOX21_TR_LUC_GH3_Agonist_Followup: Tox21 GH3 Thyroid Hormone Receptor Agonism Luciferase Follow-Up Assay (AID 2283939)
# In short: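 Agonist-mode confirmatory run: 15 concentrations (5 nM to 92 uM final) on GH3 rat pituitary cells, 24 h at 37C/5% CO2, T3 as positive control. Luminescence read with ONE-Glo after 30 min.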
# [16] = TOX21_TR_RXR_BLA_Agonist_Followup_viability: Viability Assessment in the Tox21 Thyroid Hormone Receptor beta Retinoid X Receptor alpha (RXRa) Agonism Beta-lactamase (BLA) Follow-Up Assay (AID 2283970)
# In short: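 CellTiter-Glo ATP luciferase read-out of cell viability, multiplexed with the beta-lactamase reporter run. RXRa-bla HEK293T cells in charcoal-stripped serum medium were exposed 16 h at 37C; data fitted both directions relative to DMSO.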
# [17] = CCTE_Harrill_HTTr_Viability_DMEM_6hr: (Pilot) CCTE's 6-hour Cell Viability Assessment for the High-Throughput Transcriptomics (HTTr) Platform, in MCF-7 cells cultured in DMEM + 10% fetal bovine serum, Harrill Lab (AID 2283973; active = hit-call score of the fitted dose curve at least 0.9, where 1 is the maximum; inactive = score below 0.9)
# In short: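 Propidium iodide uptake imaged by high-content analysis after six hours of chemical treatment in an eight-concentration series. Cells: MCF-7 grown in DMEM with 10% fetal bovine serum; DMSO as baseline.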
# [18] = CCTE_Harrill_HTTr_Viability_DMEM_12hr: (Pilot) CCTE's 12-hour Cell Viability Assessment for the High-Throughput Transcriptomics (HTTr) Platform, in MCF-7 cells cultured in DMEM + 10% fetal bovine serum, Harrill Lab (AID 2283974; active = hit-call score of the fitted dose curve at least 0.9, where 1 is the maximum; inactive = score below 0.9)
# In short: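 Propidium iodide dye exclusion imaged by high-content microscopy after 12 h chemical exposure (eight concentrations) of MCF-7 cells grown in DMEM plus 10% FBS; values fitted in both directions relative to DMSO.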
# [19] = CEETOX_H295R_ESTRONE_noMTC: CeeTox H295R High-throughput Steroidogenesis Assay for Estrone, maximum tolerated concentration (MTC) filtered results only (AID 2283921; active = hit-call score of the fitted dose curve at least 0.9, where 1 is the maximum; inactive = score below 0.9); settings: actives raise or lower the signal
# In short: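 Estrone in spent medium, quantified by tandem MS following dansyl chloride derivatization, after 48 h chemical exposure (0.1% DMSO) of forskolin-prestimulated (10 uM, 48 h) H295R cells; concentrations not MTC-filtered, bidirectional fit against DMSO.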
# Chain of PGR (gene 5241) (P06401 whole entry, looked up): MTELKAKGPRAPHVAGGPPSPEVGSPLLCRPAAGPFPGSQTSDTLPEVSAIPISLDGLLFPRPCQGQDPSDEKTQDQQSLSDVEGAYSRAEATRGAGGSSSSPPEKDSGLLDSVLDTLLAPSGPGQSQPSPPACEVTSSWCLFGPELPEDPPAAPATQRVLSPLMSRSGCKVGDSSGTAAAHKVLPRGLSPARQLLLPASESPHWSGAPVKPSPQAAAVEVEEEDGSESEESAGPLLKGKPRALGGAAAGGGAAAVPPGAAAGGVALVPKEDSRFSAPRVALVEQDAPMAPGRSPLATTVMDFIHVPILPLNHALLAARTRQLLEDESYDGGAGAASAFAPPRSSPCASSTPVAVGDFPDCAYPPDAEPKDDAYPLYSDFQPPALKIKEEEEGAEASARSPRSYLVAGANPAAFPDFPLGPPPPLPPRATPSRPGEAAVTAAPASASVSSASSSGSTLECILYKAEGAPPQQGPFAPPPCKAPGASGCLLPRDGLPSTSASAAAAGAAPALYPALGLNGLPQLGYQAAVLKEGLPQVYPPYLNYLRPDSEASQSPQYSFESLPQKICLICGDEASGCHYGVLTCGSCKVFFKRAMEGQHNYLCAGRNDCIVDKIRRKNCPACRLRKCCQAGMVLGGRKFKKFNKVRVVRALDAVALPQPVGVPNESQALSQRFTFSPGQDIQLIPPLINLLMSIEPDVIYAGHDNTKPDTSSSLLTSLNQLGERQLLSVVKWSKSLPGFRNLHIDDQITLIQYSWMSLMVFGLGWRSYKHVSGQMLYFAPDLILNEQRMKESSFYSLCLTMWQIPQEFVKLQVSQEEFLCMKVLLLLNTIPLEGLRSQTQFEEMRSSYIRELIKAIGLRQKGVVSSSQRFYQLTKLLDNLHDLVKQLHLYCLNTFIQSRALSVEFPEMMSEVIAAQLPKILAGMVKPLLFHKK
# Chain of THRB (gene 7068) (P10828 whole entry, looked up, the tested form may be a part): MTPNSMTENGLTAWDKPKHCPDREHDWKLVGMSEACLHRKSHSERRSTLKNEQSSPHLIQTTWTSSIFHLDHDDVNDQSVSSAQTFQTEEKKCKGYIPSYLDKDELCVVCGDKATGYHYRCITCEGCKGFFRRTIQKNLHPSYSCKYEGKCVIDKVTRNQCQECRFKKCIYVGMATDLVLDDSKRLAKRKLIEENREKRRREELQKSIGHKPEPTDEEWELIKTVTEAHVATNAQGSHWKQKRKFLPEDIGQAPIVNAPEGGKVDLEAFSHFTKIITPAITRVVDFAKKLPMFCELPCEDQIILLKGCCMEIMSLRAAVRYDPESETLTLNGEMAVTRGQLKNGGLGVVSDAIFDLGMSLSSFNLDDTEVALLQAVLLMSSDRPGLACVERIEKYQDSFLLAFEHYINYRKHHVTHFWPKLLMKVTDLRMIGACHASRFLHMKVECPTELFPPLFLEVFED
# Chain of Retinoic acid receptor RXR-alpha (Homo sapiens) (P19793 whole entry, looked up, the tested form may be a part): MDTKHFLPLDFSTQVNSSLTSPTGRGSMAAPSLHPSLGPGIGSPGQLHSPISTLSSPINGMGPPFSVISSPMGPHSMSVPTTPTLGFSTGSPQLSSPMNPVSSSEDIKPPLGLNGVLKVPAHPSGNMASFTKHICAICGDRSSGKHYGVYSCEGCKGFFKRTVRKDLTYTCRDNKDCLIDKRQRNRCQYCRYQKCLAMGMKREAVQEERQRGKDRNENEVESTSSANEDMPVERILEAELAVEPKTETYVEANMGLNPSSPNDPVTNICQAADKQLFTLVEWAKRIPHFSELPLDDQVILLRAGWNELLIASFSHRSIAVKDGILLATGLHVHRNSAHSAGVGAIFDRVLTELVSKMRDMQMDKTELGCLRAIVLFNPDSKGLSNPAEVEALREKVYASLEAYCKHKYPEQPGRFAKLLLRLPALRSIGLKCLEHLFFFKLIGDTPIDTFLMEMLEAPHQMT
# Chain of THRA (gene 7067) (P10827 whole entry, looked up, the tested form may be a part): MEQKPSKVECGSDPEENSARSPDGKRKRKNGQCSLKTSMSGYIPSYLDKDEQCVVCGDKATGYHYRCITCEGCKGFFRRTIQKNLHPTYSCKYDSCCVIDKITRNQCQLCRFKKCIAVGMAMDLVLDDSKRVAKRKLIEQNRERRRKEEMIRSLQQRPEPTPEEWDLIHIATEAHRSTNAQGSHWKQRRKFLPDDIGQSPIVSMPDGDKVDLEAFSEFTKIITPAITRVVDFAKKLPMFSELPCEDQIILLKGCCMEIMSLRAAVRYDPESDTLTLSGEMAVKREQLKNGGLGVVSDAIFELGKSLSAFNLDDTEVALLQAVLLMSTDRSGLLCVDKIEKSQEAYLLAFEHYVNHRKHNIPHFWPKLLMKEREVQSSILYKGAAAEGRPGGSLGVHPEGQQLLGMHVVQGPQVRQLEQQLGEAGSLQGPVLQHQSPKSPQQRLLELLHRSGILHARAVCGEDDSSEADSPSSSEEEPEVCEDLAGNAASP
# T1 sequence (P63059 whole entry, looked up): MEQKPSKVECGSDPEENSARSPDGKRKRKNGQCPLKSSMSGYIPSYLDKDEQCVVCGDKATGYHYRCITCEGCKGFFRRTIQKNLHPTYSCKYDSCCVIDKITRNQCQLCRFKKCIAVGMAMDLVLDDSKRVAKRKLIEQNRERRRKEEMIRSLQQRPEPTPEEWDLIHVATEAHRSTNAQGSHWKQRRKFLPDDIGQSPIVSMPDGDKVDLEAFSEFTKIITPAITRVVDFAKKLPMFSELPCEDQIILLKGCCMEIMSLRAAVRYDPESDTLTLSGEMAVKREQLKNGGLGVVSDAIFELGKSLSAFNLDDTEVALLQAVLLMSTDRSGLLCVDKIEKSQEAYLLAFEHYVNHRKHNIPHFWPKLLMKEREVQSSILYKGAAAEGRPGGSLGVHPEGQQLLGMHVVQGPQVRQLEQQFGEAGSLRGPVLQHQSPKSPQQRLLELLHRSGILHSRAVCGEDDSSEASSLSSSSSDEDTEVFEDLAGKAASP
# T1 sequence (P18113 whole entry, looked up): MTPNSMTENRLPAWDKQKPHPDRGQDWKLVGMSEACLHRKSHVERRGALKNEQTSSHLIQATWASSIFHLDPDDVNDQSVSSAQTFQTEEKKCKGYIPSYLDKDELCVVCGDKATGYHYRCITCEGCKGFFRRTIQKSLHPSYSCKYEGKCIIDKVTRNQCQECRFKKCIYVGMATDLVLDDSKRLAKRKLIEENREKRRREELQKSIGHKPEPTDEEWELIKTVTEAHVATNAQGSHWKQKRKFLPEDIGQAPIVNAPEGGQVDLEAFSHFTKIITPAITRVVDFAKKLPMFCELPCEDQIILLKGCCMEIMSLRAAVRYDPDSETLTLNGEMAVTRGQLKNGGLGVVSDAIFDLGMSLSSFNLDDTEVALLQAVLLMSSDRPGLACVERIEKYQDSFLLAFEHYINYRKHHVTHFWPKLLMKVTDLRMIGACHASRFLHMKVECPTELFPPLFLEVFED
smiles,measurement,setting,value
CCOc1ccc2c(c1)C(C)=CC(C)(C)N2,outcome,PGR (gene 5241) [1],inactive
same,outcome,PGR (gene 5241) [2],inactive
same,outcome,[3],inactive
same,outcome,[4],inactive
same,outcome,PGR (gene 5241) [5],inactive
same,outcome,PGR (gene 5241) [6],inactive
same,outcome,[7],inactive
O=c1c(O)c(-c2ccc(O)c(O)c2)oc2cc(O)cc(O)c12,outcome,PGR (gene 5241) [2],inactive
same,outcome,PGR (gene 5241) [6],inactive
Cc1cc(NC(=O)C(=O)O)cc(C)c1Oc1ccc(O)c2c1CCC2,AC50,THRA (gene 7067),3.53 nM (active)
same,AC50,THRB (gene 7068) [8],84.8 nM (active)
same,AC50,THRB (gene 7068) [9],2.27 nM (active)
same,AC50,[10],21600 nM (active)
CCc1c(C(=O)NN2CCCCC2)nn(-c2ccc(Cl)cc2Cl)c1-c1ccc(Br)cc1,outcome,PGR (gene 5241) [1],inactive
same,AC50,PGR (gene 5241) [2],25500 nM (active)
same,outcome,[3],inactive
same,outcome,[4],inactive
same,outcome,PGR (gene 5241) [5],inactive
same,outcome,PGR (gene 5241) [6],inactive
same,outcome,[11],inactive
Oc1ccc2ccccc2c1N=Nc1ccccc1,outcome,PGR (gene 5241) [2],inactive
same,outcome,[3],inactive
same,outcome,[4],inactive
same,outcome,[11],inactive
Oc1ccc2c(c1)OC[C@@H](N1CCC(O)(c3ccc(F)cc3)CC1)[C@H]2O,outcome,PGR (gene 5241) [2],inactive
same,outcome,[3],inactive
same,outcome,[4],inactive
same,outcome,PGR (gene 5241) [6],inactive
same,outcome,[11],inactive
same,outcome,[7],inactive
Nc1nc(N)c2nc(CNc3ccc(C(=O)N[C@@H](CCC(=O)O)C(=O)O)cc3)cnc2n1,outcome,[12],inactive
same,outcome,[13],inactive
same,outcome,[14],inactive
CCCCCCCCCCC,outcome,[15],inactive
same,outcome,THRA (gene 7067),inactive
same,outcome,THRB (gene 7068) [8],inactive
same,outcome,THRB (gene 7068) [9],inactive
same,outcome,[10],inactive
same,outcome,[16],inactive
C[C@]12C=CC(=O)C=C1CC[C@@H]1[C@@H]2C(=O)C[C@@]2(C)[C@H]1CC[C@]2(O)C(=O)CO,outcome,PGR (gene 5241) [2],inactive
same,outcome,[3],inactive
same,outcome,PGR (gene 5241) [6],inactive
same,outcome,[11],inactive
same,outcome,[7],inactive
CCOC(=O)C(C)(C)Oc1ccc(Cl)cc1,outcome,[17],inactive
same,outcome,[18],inactive
Cc1oc(-c2ccccc2)nc1CCOc1cccc2c1ccn2CCC(=O)O,outcome,[19],inactive
